Compounds without any hit were thinned out: in the full panel of roughly 79,000, 15% have a hit. Calls of active or inactive are those of the source. No stated cut-off is given here; in the data, active means growth inhibition above about 70%; inactive means the rest.
Tests used:
[1] = NCI Yeast Anticancer Drug Screen. Data for the rad52 strain (AID 147);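 further: 0% = growth of vehicle-treated control cultures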; conditions: S. cerevisiae rad52 mutant growth inhibition, active compounds read high
In short: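 Yeast strain carrying a DNA damage repair alteration was exposed to test compounds. Growth inhibition was measured relative to vehicle-treated controls.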

[2] = NCI Yeast Anticancer Drug Screen. Data for the rad50EPP+ strain (AID 151);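 further: 0% = growth of vehicle-treated control cultures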; conditions: S. cerevisiae rad50 mutant strain, active compounds read high
In short: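 Yeast strain carrying rad50 alteration (rad50EPP+) exposed to compounds; growth inhibition measured relative to vehicle-treated controls.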

[3] = NCI Yeast Anticancer Drug Screen. Data for the rad50 strain (AID 155);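 further: 0% = growth of vehicle-only cultures of the same strain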; conditions: S. cerevisiae rad50 strain growth inhibition, active compounds read high
In short: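 Inhibition values express reduced yeast growth in compound-treated cultures relative to vehicle-treated controls.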

[4] = NCI Yeast Anticancer Drug Screen. Data for the mec2-1 strain (AID 157); conditions: S. cerevisiae mec2-1 strain, active compounds read high
In short: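 mec2-1 yeast strain, carrying an alteration in DNA damage repair or cell cycle control, was exposed to compounds; growth inhibition was measured relative to vehicle-treated controls.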

[5] = NCI Yeast Anticancer Drug Screen. Data for the rad14 strain (AID 159);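 further: 0% = growth of vehicle-treated control cultures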; conditions: S. cerevisiae rad14 strain growth inhibition, active compounds read high
In short: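 A mutant yeast strain defective in DNA damage repair is treated with compound; inhibition of its growth is scored against untreated, vehicle-exposed cultures.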

[6] = NCI Yeast Anticancer Drug Screen. Data for the sgs1 mgt1 strain (AID 161);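 further: 0% = growth of cultures given vehicle only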; conditions: S. cerevisiae sgs1 mgt1 strain, active compounds read high
In short: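 Growth of a repair-deficient yeast mutant was monitored after compound treatment and expressed as inhibition relative to vehicle-treated cultures.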

[7] = NCI Yeast Anticancer Drug Screen. Data for the CLN2oe strain (AID 163);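 further: 0% = growth of vehicle-only control cultures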; conditions: S. cerevisiae CLN2oe strain, active compounds read high
In short: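 Yeast cells carrying a defined cell-cycle control alteration were exposed to test compounds. Growth inhibition was scored against vehicle-treated control cultures.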

[8] = NCI Yeast Anticancer Drug Screen. Data for the cln2 rad14 strain (AID 165);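 further: 0% = growth equal to vehicle treated cultures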; conditions: S. cerevisiae cln2 rad14 strain, active compounds read high
In short: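 Yeast carrying cln2 and rad14 alterations (cell cycle control and DNA damage repair) were exposed to compounds. Growth inhibition was measured against vehicle-treated controls.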

[9] = NCI Yeast Anticancer Drug Screen. Data for the bub3 strain (AID 167); conditions: S. cerevisiae bub3 mutant strain, active compounds read high
In short: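 Steps: expose the mutant yeast strain to compound; grow alongside vehicle-treated cultures; measure growth; express inhibition against the vehicle cultures.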

[10] = NCI Yeast Anticancer Drug Screen. Data for the wt2 strain (AID 169);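 further: 0% = growth of vehicle-treated yeast cultures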; conditions: S. cerevisiae wt2 strain growth inhibition, active compounds read high
In short: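 Yeast cells were exposed to test compounds, and growth inhibition was measured relative to vehicle-treated controls.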

[11] = NCI Yeast Anticancer Drug Screen. Data for the mlh1 strain (AID 171);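 further: 0% = growth of vehicle-treated control cultures of the same strain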; conditions: S. cerevisiae mlh1 strain growth inhibition, active compounds read high
In short: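 Yeast carrying a defined genetic alteration in DNA damage repair or cell cycle control were exposed to test compounds. Growth inhibition was measured relative to vehicle-treated controls.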

[12] = NCI Yeast Anticancer Drug Screen. Data for the sgs1 strain (AID 173);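 further: 0% = growth of vehicle-only control cultures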; conditions: S. cerevisiae sgs1 mutant, active compounds read high
In short: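 Yeast mutant strains carrying defined defects in DNA damage repair or cell cycle control were exposed to test compounds. Growth inhibition was scored against vehicle-treated controls.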

[13] = NCI Yeast Anticancer Drug Screen. Data for the mlh1 rad18 strain (AID 175); conditions: S. cerevisiae mlh1 rad18 strain growth inhibition, active compounds read high
In short: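 Growth inhibition of the yeast strain was measured after compound exposure and expressed relative to vehicle-treated controls. The strain carries defined defects in DNA damage repair.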

[14] = NCI Yeast Anticancer Drug Screen. Data for the rad18 strain (AID 177); conditions: S. cerevisiae rad18 mutant growth inhibition, active compounds read high
In short: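 Yeast carrying a defined DNA damage repair alteration were exposed to compounds. Growth inhibition was expressed relative to vehicle-treated controls.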

[15] = NCI Yeast Anticancer Drug Screen. Data for the wt1 strain (AID 149);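 further: 0% = growth of vehicle-treated wt1 cultures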; conditions: S. cerevisiae wt1 strain (SPY 50644) growth inhibition, active compounds read high
In short: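 Compounds are added to wt1 yeast cultures. Growth is then measured. Inhibition is expressed relative to vehicle-treated controls.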

[16] = NCI Yeast Anticancer Drug Screen. Data for the mgt1 strain (AID 153); conditions: S. cerevisiae mgt1 mutant growth inhibition, active compounds read high
In short: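 Yeast mgt1 strain (DNA repair/cell-cycle alteration panel) exposed to compounds; growth inhibition measured relative to vehicle-treated controls.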

[17] = at 5.0 µM (retest, dose inferred, filed as 0.5)
[18] = at 50.0 µM (retest, dose inferred, filed as 5.0)

Measured: growth inhibition

CN(C)c1ccc(Sc2ccc3nc(N)nc(N)c3c2)cc1
inactive: [1]; at 1.2 µM 9% | [1]; at 3.7 µM 28% | [1]; at 11.0 µM 31% | [1]; at 33.0 µM 27% | [1]; at 100.0 µM 51% | [2]; at 1.2 µM 15% | [2]; at 3.7 µM 30% | [2]; at 11.0 µM 24% | [2]; at 33.0 µM 30% | [2]; at 100.0 µM 28% | [3]; at 1.2 µM -18% | [3]; at 3.7 µM 7% | [3]; [17] 41% | [3]; at 11.0 µM 8% | [3]; at 33.0 µM 5% | [3]; [18] 41% | [3]; at 50.0 µM 60% | [3]; at 100.0 µM 40% | [4]; at 1.2 µM -28% | [4]; at 3.7 µM -28% | [4]; [17] 28% | [4]; at 11.0 µM -4% | [4]; at 33.0 µM 13% | [4]; at 100.0 µM 55% | [5]; at 1.2 µM -15% | [5]; at 3.7 µM -4% | [5]; at 11.0 µM -9% | [5]; at 33.0 µM -14% | [5]; at 100.0 µM 5% | [6]; [17] 29% | [6]; [18] 67% | [6]; at 50.0 µM 60% | [7]; at 1.2 µM 17% | [7]; at 3.7 µM 8% | [7]; at 11.0 µM 17% | [7]; at 33.0 µM -11% | [7]; at 100.0 µM 18% | [8]; [17] 24% | [8]; [18] 6% | [8]; at 50.0 µM 25.4% | [9]; at 1.2 µM -17% | [9]; at 3.7 µM -11% | [9]; [17] 27% | [9]; at 11.0 µM -20% | [9]; at 33.0 µM -17% | [9]; [18] 43% | [9]; at 50.0 µM 21.9% | [9]; at 100.0 µM -9% | [10]; at 1.2 µM -4% | [10]; at 3.7 µM -1% | [10]; at 11.0 µM 9% | [10]; at 33.0 µM 7% | [10]; at 100.0 µM 1% | [11]; at 1.2 µM -4% | [11]; at 3.7 µM -8% | [11]; at 11.0 µM -16% | [11]; at 33.0 µM -9% | [11]; at 100.0 µM 18% | [12]; at 1.2 µM 14% | [12]; at 3.7 µM 21% | [12]; at 11.0 µM 24% | [12]; at 33.0 µM 17% | [12]; at 100.0 µM 18% | [13]; [17] 34% | [13]; [18] 34% | [13]; at 50.0 µM 51.8% | [14]; at 1.2 µM 3% | [14]; at 3.7 µM -17% | [14]; at 11.0 µM -12% | [14]; at 33.0 µM -17% | [14]; at 100.0 µM 11%
active: [4]; [18] 80% | [4]; at 50.0 µM 89.3%

Cc1cc(S(=O)(=O)/N=C(/NN)NNc2cccc(C(F)(F)F)n2)c(S)cc1Cl
inactive: [15]; at 1.2 µM 0% | [15]; at 3.7 µM -2% | [15]; at 11.0 µM -2% | [15]; at 33.0 µM -7% | [15]; at 100.0 µM 10% | [2]; at 1.2 µM -8% | [2]; at 3.7 µM -24% | [2]; at 11.0 µM -28% | [2]; at 33.0 µM -52% | [2]; at 100.0 µM -50% | [16]; at 1.2 µM -3% | [16]; at 3.7 µM -3% | [16]; at 11.0 µM -5% | [16]; at 33.0 µM 10% | [16]; at 100.0 µM 18% | [3]; at 1.2 µM 0% | [3]; at 3.7 µM -2% | [3]; [17] 1% | [3]; at 11.0 µM -3% | [3]; at 33.0 µM -3% | [3]; [18] 52% | [3]; at 50.0 µM -7.1% | [3]; at 100.0 µM 10% | [4]; at 1.2 µM 0% | [4]; at 3.7 µM 2% | [4]; [17] -7% | [4]; at 11.0 µM -3% | [4]; at 33.0 µM -7% | [4]; [18] 8% | [4]; at 50.0 µM 7.75% | [4]; at 100.0 µM 16% | [5]; at 1.2 µM -1% | [5]; at 3.7 µM -1% | [5]; at 11.0 µM 1% | [5]; at 33.0 µM -1% | [5]; at 100.0 µM 14% | [6]; [17] -10% | [6]; [18] 44% | [6]; at 50.0 µM 30.6% | [7]; at 1.2 µM 3% | [7]; at 3.7 µM 1% | [7]; at 11.0 µM -2% | [7]; at 33.0 µM -12% | [7]; at 100.0 µM 3% | [8]; [17] 4% | [8]; [18] 25% | [8]; at 50.0 µM 41.5% | [9]; at 1.2 µM 4% | [9]; at 3.7 µM 1% | [9]; [17] -4% | [9]; at 11.0 µM -3% | [9]; at 33.0 µM -4% | [9]; [18] 47% | [9]; at 50.0 µM -17.4% | [9]; at 100.0 µM 12% | [10]; at 1.2 µM 0% | [10]; at 3.7 µM -2% | [10]; at 11.0 µM -3% | [10]; at 33.0 µM -5% | [10]; at 100.0 µM 18% | [11]; at 1.2 µM -3% | [11]; at 3.7 µM -2% | [11]; at 11.0 µM -4% | [11]; at 33.0 µM -5% | [11]; at 100.0 µM 19% | [12]; at 1.2 µM -1% | [12]; at 3.7 µM 1% | [12]; at 11.0 µM -2% | [12]; at 33.0 µM -1% | [12]; at 100.0 µM 25% | [13]; [17] 21% | [13]; [18] 52% | [13]; at 50.0 µM 19.6% | [14]; at 1.2 µM 0% | [14]; at 3.7 µM -1% | [14]; at 11.0 µM -6% | [14]; at 33.0 µM -3% | [14]; at 100.0 µM 16%

— PubChem BioAssay (NCI)
